Pol eta inh – DNA polymerase eta (human) inhibition. Potency, µM (doses to about 114 µM), actives largely listed as inhibitors. AID 588591. recombinant Pol eta, fluorescent DNA replication assay. 1.2% of 390,000 active
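Fluorescent replication assay: 50 nM final substrate added after a 15 min room-temperature compound preincubation with 10 nM enzyme. Signal taken at 0 min and again at 10 min.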
FEN1 inh – inhibitors of human flap endonuclease 1. AID 588795. Potency, µM (titrated, usually from 114 µM), hits mostly inhibitors. 0.35% of 390,000 active. P39748. Recombinant FEN1 flap cleavage, fluorescence, 15 min; also: nearly all actives have a fitted effect of over 65% in size
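FEN1 at 10 nM preincubated with compounds 15 min at room temperature, then flap DNA substrate added at 50 nM final. Signal read at 0 and 15 min; concentration-response fitted with four-parameter Hill equation.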
WRN inhibitor – blocks human WRN helicase. Q14191. WRN helicase unwinding, fluorescent forked duplex, kinetic. Potency, µM (top dose mostly 114 µM), hits mostly inhibitors. 0.46% of 360,000 active. AID 651768; also: nearly all actives have a fitted effect of over 55% in size
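Screening of the MLSMR collection measured strand separation of a quenched forked DNA duplex (100 nM) by 20 nM WRN with 2 mM ATP, all final. Compounds were preincubated with enzyme 15 min at room temperature.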
POLB inh – inhibitors of human DNA polymerase beta. P06746. Pol beta primer extension/strand displacement, fluorescence kinetic. Potency, µM (highest dose often 114 µM), usual class: inhibitors. 1.3% of 340,000 active. AID 485314
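Preincubation: enzyme (10 nM) with compound, 15 min, RT. Reaction: substrate added to 50 nM final. Reads: 0 and 10 min. Analysis: normalized, Hill fit.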
POLK inh – inhibitors of human DNA polymerase kappa | Q9UBT6 | purified Pol kappa, fluorescent DNA synthesis assay, 10 min | Potency, µM (titrated, usually from 107 µM), most hits filed as inhibitors | 0.53% of 400,000 active | AID 588579
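Kinetic fluorescence screen: compound preincubated 15 min RT with 10 nM enzyme; 50 nM substrate (final) initiates; reads at 0/10 min.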
Pol iota inh – blocks human DNA polymerase iota activity | Pol iota fluorescent replication assay, 10 min | Potency, µM (top dose mostly 115 µM), most hits filed as inhibitors | 1% of 390,000 active | AID 588590
Target sequence (Q9UNA4 whole entry, looked up): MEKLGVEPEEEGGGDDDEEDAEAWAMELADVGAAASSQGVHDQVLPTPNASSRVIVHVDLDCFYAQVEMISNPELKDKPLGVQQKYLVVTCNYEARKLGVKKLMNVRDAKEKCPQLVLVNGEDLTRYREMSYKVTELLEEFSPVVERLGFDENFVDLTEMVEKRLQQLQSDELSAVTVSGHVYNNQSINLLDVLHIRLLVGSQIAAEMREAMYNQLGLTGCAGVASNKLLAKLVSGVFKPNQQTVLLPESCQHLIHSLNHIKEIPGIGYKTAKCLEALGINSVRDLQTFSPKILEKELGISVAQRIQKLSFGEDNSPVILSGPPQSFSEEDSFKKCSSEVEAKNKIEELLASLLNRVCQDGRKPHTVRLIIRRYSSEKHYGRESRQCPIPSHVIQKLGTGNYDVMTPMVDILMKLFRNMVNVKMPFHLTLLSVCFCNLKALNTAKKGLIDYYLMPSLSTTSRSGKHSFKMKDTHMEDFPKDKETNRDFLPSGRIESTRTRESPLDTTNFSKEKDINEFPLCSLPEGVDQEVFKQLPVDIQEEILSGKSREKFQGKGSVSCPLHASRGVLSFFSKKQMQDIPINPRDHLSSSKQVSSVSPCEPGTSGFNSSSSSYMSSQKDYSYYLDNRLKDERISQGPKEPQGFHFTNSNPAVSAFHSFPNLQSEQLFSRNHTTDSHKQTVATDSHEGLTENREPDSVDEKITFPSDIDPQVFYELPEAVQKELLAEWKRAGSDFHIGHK
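Pol iota at 10 nM preincubated 15 min with compounds at room temperature; reaction started with fluorescent substrate, 50 nM final. Fluorescence read kinetically at 0 and 10 min; buffer-only wells as negative control.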
Numbers stand for hits; . = inactive; ? = inconclusive; / = not tested or not shown; ! = not active in a repeat; [ ] = another dose, or the depositor's remark. The list is not random: actives were taken first. Their share in the collection is about 2.4%. Calls follow the shape of the dose curve; as a rule, active = well fitted curve in the direction sought with a large enough effect; inconclusive = small, poorly fitted or top-dose-only effect, or another doubt; inactive = no such curve, though single readings can be large; an effect the other way counts as inactive or inconclusive.

SMILES	Pol eta inh	FEN1 inh	WRN inhibitor	POLB inh	POLK inh	Pol iota inh
COc1cc(N2C(=O)C=CC2=O)ccc1N1C(=O)C=CC1=O	25.1µM	50.1µM	20µM	/	39.8µM	39.8µM
O=C(CCS(=O)(=O)c1ccc(Br)cc1)NC1CCCCCC1	25.1µM	.	.[11.6 µM]	?	.	.
CN(C)c1cccc2c1c(NS(=O)(=O)c1cn(C)cn1)nn2C	.	.	.[11.6 µM]	.	.	40µM
Cc1noc(NS(=O)(=O)c2ccc(NC(=O)C(Cl)(Cl)Cl)cc2)c1C	.	.	.	.	.	.
O=CC(=O)c1ccc(Cl)cc1	/	.	/	/	.	.
Nc1ccc(N(CCO)CCO)cc1	.	.	.	18µM	.	2.8µM
Fc1ccc(N=c2ssnc2Cl)c(F)c1	.	?	32µM	.	.	?
COCCCn1c(-c2ccco2)nc2ccccc2c1=O	.	.	.	.	.	.
COc1cccc(OCC(O)CN2CCC(CN3C(=O)c4cccc5cccc(c45)C3=O)CC2)c1 (stereo unspecified)	.	28µM	.	.	.	.
CN1C=CC(=C2C=CN(C)C=C2)C=C1	/	/	/	/	.	/
Cc1cccc2cc(CN(Cc3ccccc3)Cc3nnnn3Cc3ccccc3)c(=O)[nH]c12	/	.	/	/	.	.
CCCOC(=O)c1cc(-c2ccc(C=O)o2)ccc1Cl	.	.	.	.	.	.
O=C1CC(c2ccccc2)=NN1c1ccccc1	.	.	.	/	.	.
CNC(=O)c1ccsc1NC(=O)c1sc2ccccc2c1Cl	?	.	.	14µM	?	?
N[C@@H](Cc1cc(I)c(Oc2ccc(O)c(I)c2)c(I)c1)C(=O)O	31.6µM!	?	?	20µM!	?	50.1µM!
COc1ccc(-c2nc3ccccn3c2Nc2ccccc2C)cc1	/	.	/	/	.	.
Cc1ccc(NC(=O)CN2C(=O)c3ccccc3Sc3ccc(C(=O)N4CCCC4)cc32)cc1	?	.	/	?	.	71µM
C/C=C\C=C/C(=O)Nc1cccc(C2=NOC3(C2)C[C@@H](C(N)=O)N(C(=O)/C=C/C=C\C)C3)c1 (stereo partly specified)	7.94µM	50.1µM	25.1µM	6.31µM	20µM	10µM
Cc1sc(-n2cccc2)c(C(C)NC(=O)Nc2ccccc2Cl)c1C (stereo unspecified)	/	.	/	.	.	.
O=S(=O)(/N=S1\CC=CCN1S(=O)(=O)c1ccccc1)c1ccccc1 (stereo unspecified)	.	?	8.91µM	/	.	28.2µM
Cc1ccc(/C=c2\sc3nc(-c4cccs4)nn3c2=O)o1	?	.	.[11.6 µM]	18µM	?	?
COc1cc(/C=N/NC(=O)c2ccc(-n3cccc3)cc2)ccc1O	22µM	.	.[11.6 µM]	13µM	?	89µM
O=C1C2C3C=CC(C3)C2C(=O)N1c1ncn[nH]1 (stereo unspecified)	?	.	.	39.8µM	.	?
O=C(O)COc1ccc(Br)cc1/C=N/O	11µM	.	.	25µM	.	?
CN(C)c1ccc(/C=C/c2ccnc3c(Cl)ccc(Cl)c23)cc1	/	.	/	/	.	?
SMILES	Pol eta inh	FEN1 inh	WRN inhibitor	POLB inh	POLK inh	Pol iota inh
COc1ccc(-c2cc(-c3cccs3)c(C#N)c(SCC(=O)NCc3ccco3)n2)cc1	.	.	.	13µM	.	.
O=C(Cn1c(SCC(=O)N2CCc3ccccc3C2)nc2ccccc21)NC1CCCC1	.	.	.	89µM	.	.
COc1ccc(OC)c(/C=C2\C=Cc3ccccc32)c1	/	?	/	/	.	.
O=C(OC[C@H]1O[C@@H](OC(=O)c2cc(O)c(O)c(OC(=O)c3cc(O)c(O)c(O)c3)c2)[C@H](OC(=O)c2cc(O)c(O)c(OC(=O)c3cc(O)c(O)c(O)c3)c2)[C@@H](OC(=O)c2cc(O)c(O)c(OC(=O)c3cc(O)c(O)c(O)c3)c2)[C@@H]1OC(=O)c1cc(O)c(O)c(OC(=O)c2cc(O)c(O)c(O)c2)c1)c1cc(O)c(O)c(OC(=O)c2cc(O)c(O)c(O)c2)c1	/	.	/	/	.	.
O=c1c2ccccc2sn1-c1cccc(Cl)c1	.	/	.	/	/	/
COc1ccc(CNc2nc(Cl)nc3nc[nH]c23)cc1	/	?	/	/	.	?
COc1ccc(Br)cc1C1Nc2cccc3cccc(c23)N1	.	.	.	79µM	.	.
Cc1cc(/C=N/NC(=O)C(O)(c2ccccc2)c2ccccc2)c(C)n1-c1ccc(C(=O)O)cc1	79.4µM	.	.[11.6 µM]	?	.	?
Cc1ccc(NC(=O)c2ccc3c(c2)OCO3)cc1S(=O)(=O)N1CCOCC1	.	.	.	/	.	.
CCCC(=O)Oc1ccc2[nH]c(C(=O)c3cc4ccccc4[nH]3)cc2c1	/	.	/	/	.	.
CCN(CC)c1ccc(/C=C2/C(=O)ON=C2C)cc1	.	.	.	.	.	?
O=C(/C=C/c1ccco1)NC(=S)Nc1ccccc1N1CCCC1	.	?	.	.	.	.
O=C(O)CNS(=O)(=O)c1ccc2c3c(cccc13)C(=O)N2	32µM	?	56µM	.	?	?
COc1cccc(Cn2c(=O)c(-c3ccc(Cl)cc3)nc3cnc(OC)nc32)c1	/	/	/	/	.	/
Cc1ccc(-c2ccc(C(=O)Nc3ccccc3)o2)c2ccccc12	.	.	.	.	.	.
O=S(=O)(Nc1cc2nc3ccccc3nc2n1Cc1ccccc1)c1ccc(Cl)cc1	79µM	.	?	?	.	10µM
O=C(Cc1ccc(F)cc1)N(c1ccccc1)C1C=CS(=O)(=O)C1 (stereo unspecified)	.	.	.	.	.	.
Cc1ccc(C)c(CN2C(=O)c3ccccc3S(=O)c3ccc(C(=O)NCCc4ccc(Cl)cc4)cc32)c1 (stereo unspecified)	.	.	/	.	.	.
COc1ccc2c3c(c(=O)oc2c1)C1O[C@](c2ccsc2)(Cc2cc(C#N)ccc21)O3	/	/	/	3.2µM	/	/
CCN(Cc1ccccc1)S(=O)(=O)c1cc(C(=O)Nc2cc(Cl)cc(Cl)c2)ccc1F	.	.	/	.	.	.
O=S(=O)(c1ccccc1F)N1CCN(c2nc(-c3cccs3)nc3ccccc23)CC1	/	.	/	/	.	.
Cc1cc2nc(-c3ccc(SCC(=O)N4CCOCC4)nc3)[nH]c2cc1C	.	.	.	?	.	?
O=S(=O)(Nc1c(O)ccc2ccccc12)c1cccc2ccccc12	.	?	22µM	/	.	.
c1ccc(-c2ccc(-c3csc4ncnc(Sc5nnnn5-c5ccccc5)c34)cc2)cc1	/	.	/	/	.	.
O=C(Nc1scc(-c2ccc(F)cc2)c1C(=O)O)c1ccco1	.	.	.	.	.	?
C#CCOCCOCCOCCNc1nc(N2CCN(C(=O)[C@H](Cc3cc4ccccc4[nH]3)n3cc([C@@H](N)Cc4ccc(O)cc4)nn3)CC2)nc(N2CCN(C(=O)[C@H](Cc3cc4ccccc4[nH]3)n3cc([C@@H](N)CC(C)C)nn3)CC2)n1	.	?	.	.	.	?
COc1ccccc1/C=C1\C=Cc2ccccc21	/	.	/	/	.	?
Clc1cccc(Nc2ncnc3ccc(Br)cc23)c1	.	.	.	.	.	100µM
